KCNQ2 inh: blocks the rat KCNQ2 potassium channel; AID 2156; B-score at 10 µM; O88943; CHO-K1 KCNQ2, FluxOR thallium flux, 20 min; hits give low values; 310,000 compounds, 1.1% hits;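 active = fluorescence ratio B-score at most minus 3 library SDs, with starting brightness B-score within 2 library SDs, cut at about -5.5 in these data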
KCNQ2 pot: KCNQ2 (rat) channel potentiation; O88943; CHO-K1 KCNQ2, FluxOR thallium flux fluorescence; hits give high values; B-score at 10 µM; 310,000 compounds, 0.54% hits;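 active = fluorescence ratio B-score at least 3 SD of library B-scores, with initial fluorescence B-score within 3 of them, cut at about 5.3 in these data; same plate scores as AID 2156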;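 also: B-score of peak minus minimum over baseline fluorescence ratio after K+ and Tl+ stimulus; positive B-score means potentiation of KCNQ2 with more thallium influx and brighter signal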
KCNQ2 block conf: rat KCNQ2 channel inhibition, confirmatory screen; 1,000 compounds, 57% hits; KCNQ2-expressing cells, thallium flux; hits give low values; shares compounds with KCNQ2 inh; AID 493025; activity change, negative = inhibition, % at 10 µM
KCNQ1 spec: human KCNQ1 activity in KCNQ2 inhibitor specificity screen | shares compounds with KCNQ2 inh | 1,000 compounds, 15% hits | activity change, negative = inhibition, % at 10 µM | KCNQ1-expressing cells, FluxOR thallium flux fluorescence; hits give low values | AID 493026;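 active = activity change at least 3 SD of negative controls below their mean in both duplicate wells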;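 also: CHO cells stably transfected with KCNQ1 and depolarized by potassium stimulus; peak minus minimum fluorescence over baseline after thallium addition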
Target sequence (P51787 whole entry, looked up): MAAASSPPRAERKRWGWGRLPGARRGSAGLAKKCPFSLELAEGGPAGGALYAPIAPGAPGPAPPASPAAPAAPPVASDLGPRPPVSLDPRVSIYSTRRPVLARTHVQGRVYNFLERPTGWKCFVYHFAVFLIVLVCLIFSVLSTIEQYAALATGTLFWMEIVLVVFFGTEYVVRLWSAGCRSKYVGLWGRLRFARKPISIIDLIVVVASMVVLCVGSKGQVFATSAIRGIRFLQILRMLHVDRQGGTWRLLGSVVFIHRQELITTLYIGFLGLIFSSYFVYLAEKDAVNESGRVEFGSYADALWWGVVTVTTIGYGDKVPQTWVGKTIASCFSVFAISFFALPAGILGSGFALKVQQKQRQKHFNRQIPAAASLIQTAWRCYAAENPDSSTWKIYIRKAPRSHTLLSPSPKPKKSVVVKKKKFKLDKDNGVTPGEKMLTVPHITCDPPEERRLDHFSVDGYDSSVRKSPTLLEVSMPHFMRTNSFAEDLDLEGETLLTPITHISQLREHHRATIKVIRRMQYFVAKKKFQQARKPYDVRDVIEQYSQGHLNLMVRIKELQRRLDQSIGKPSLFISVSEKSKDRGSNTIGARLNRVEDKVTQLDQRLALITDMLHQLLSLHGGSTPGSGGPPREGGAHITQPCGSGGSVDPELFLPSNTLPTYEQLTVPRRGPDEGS
CHO parental ctr: KCNQ2 inhibitor counter-screen hit in parental CHO cells; shares compounds with KCNQ2 inh; thallium flux counter-screen; hits give low values; activity change, % at 10 µM; 1,000 compounds, 14% hits; AID 493029
KCNQ2 patch conf: rat KCNQ2 inhibition confirmed by electrophysiology; KCNQ2-expressing cells, automated patch clamp current; calls only at 10 µM; 550 compounds, 49% hits; shares compounds with KCNQ2 inh
Numbers stand for hits; - = inactive; . = no result shown; + = active, no number. Sampled rows, rich in hits. Any-hit rate of the full collection: about 1.6%. Unless noted, no rule for the calls is given here.

SMILES	KCNQ2 inh	KCNQ2 pot	KCNQ2 block conf	KCNQ1 spec	CHO parental ctr	others
O=Nc1c(O)n(Cc2ccc(Cl)cc2)c2ccccc12	-	.	.	.	.
COc1ccccc1N1CCN(/N=C/c2cc(Br)ccc2F)CC1	-11	-	-18%	-	-	KCNQ2 patch conf=-
CCCn1c(=O)c(C(=O)NCc2ccccc2OC)c(O)c2ccccc21	-7.62	-	-	-	-
COc1ccc(S(=O)(=O)N2CCCCCC2)cc1NC(=O)c1c2c(nc3ccccc13)CCN(Cc1ccccc1)C2	-	.	.	.	.
O=[N+]([O-])c1ccc(Sc2cccc[n+]2[O-])c2nonc12	-14.6	-	-64.0%	-57.0%	-60.0%	KCNQ2 patch conf=-
CCCC(=O)NCCc1nc2ccccc2n1CCC	-	-	.	.	.
N#CC(C(=O)NCCc1ccccc1)c1nc2ccccc2nc1N1CCCCC1 (stereo unspecified)	-	.	.	.	.
CCOc1ccc(NC(=O)C2CC3CCC2C3)cc1 (stereo unspecified)	-	-	.	.	.
CCNC(=S)/N=C(/Nc1ccc(OC)cc1)Nc1nc(C)cc(C)n1	-	.	.	.	.
CN1/C(=C\C(=O)Nc2ccc(Cl)cc2)C(C)(C)c2ccccc21	-8.06	-	-27.0%	-	-	KCNQ2 patch conf=-
O=C(COC(=O)Cc1ccc(Br)cc1)NC1CCCCCC1	-	.	.	.	.
CCc1nc2ccccc2n1CC(=O)OCC(=O)N(CC(C)C)c1c(N)n(Cc2ccccc2)c(=O)[nH]c1=O	-	.	.	.	.
CCc1nc(C)cn1S(=O)(=O)c1ccc(Cl)c(Cl)c1Cl	-	.	.	.	.
Cc1ccc(NCc2ccccc2OCc2ccccc2F)cc1	-	.	.	.	.
Cc1cccc(OCC(=O)Nc2ccccc2C(F)(F)F)c1	-	.	.	.	.
Cc1cc(C)c(NC(=O)CC(=O)c2ccccc2)c(Cl)c1	-	-	.	.	.
Cc1ccc2c(c1)-c1c(cnn1CC(=O)O)CO2	-	.	.	.	.
COc1cccc(Nc2ncnc3onc(-c4ccccc4OC)c23)c1	-	-	.	.	.
CC(C)Oc1ccc(C(CC(=O)O)Cc2ccccc2)cc1 (stereo unspecified)	-	-	.	.	.
COc1ccc(S(=O)(=O)N2CCOC2CNC(=O)C(=O)NCCN2CCOCC2)cc1 (stereo unspecified)	-	.	.	.	.
COc1ccc(N2Cc3ccccc3/C2=N\C(=O)Nc2ccccc2)cc1	-7.11	-	-27.5%	-	-	KCNQ2 patch conf=+
O=C(N/C=C\c1ccccc1)NCc1ccc(Cl)cc1	-7.01	-	-	-	-
CCOC(=O)N1C/C(=C\c2ccccc2)C(=O)/C(=C/c2ccccc2)C1	-6.9	-	-33%	-	-	KCNQ2 patch conf=-
CN(CC(=O)NCCc1ccc(Cl)cc1)S(=O)(=O)c1cccs1	-	.	.	.	.
O=C(Nc1ccc(NC(=S)NC(=O)c2ccccc2Cl)cc1)c1cccc(Cl)c1	-	.	.	.	.
SMILES	KCNQ2 inh	KCNQ2 pot	KCNQ2 block conf	KCNQ1 spec	CHO parental ctr	others
CC(C)(C)c1nc(SCC(=O)NCc2ccco2)c2ccccc2n1	-	-	.	.	.
O=C(O)CCn1c(SCc2ccccc2)nc2ccccc21	-	-	.	.	.
COc1ccc(N2CCC(CNC(=O)Nc3ccc(C)c(C)c3)C2)cc1 (stereo unspecified)	-	-	.	.	.
CCCCCCCCCCCCCCCC(O)C(N)CO (stereo unspecified)	-10	-	-	-	-
CN1CCN(NC(=O)c2ccc(Cl)c(S(=O)(=O)Nc3ccc(Cl)cc3)c2)CC1	-	.	.	.	.
COc1ccc(-n2c(=O)c3c4c(sc3n(CC(=O)NC3CCCC3)c2=O)CCCC4)c(OC)c1	-6.71	-	-	-	-
Cc1cc(-c2nnc(-c3ccccc3)c(-c3ccccc3)n2)c(C)o1	-9.9	-	-	-	-
OCC1(CCc2ccccc2)CCCN(CCCc2ccccc2)C1 (stereo unspecified)	-6.6	-	-36%	-34%	-26%	KCNQ2 patch conf=-
COc1ccc(C(CCNCc2ccc(N(C)C)cc2)c2ccccc2OC)cc1 (stereo unspecified)	-	.	.	.	.
COc1ccc(-c2nc3ncccc3n2O)cc1	-	.	.	.	.
CCC(C)n1cnc2c(c1=O)c1nc3ccccc3nc1n2Cc1ccc2c(c1)OCO2 (stereo unspecified)	-	-	.	.	.
COc1ccccc1N(CC(=O)NCCN1CCOCC1)S(=O)(=O)c1ccccc1	-	.	.	.	.
Cc1nc2ccccc2c(=O)n1NC(=O)c1ccc(Cl)cc1	-	-	.	.	.
CCNC(=S)N1CCN(Cc2ccc3c(c2)OCO3)CC1	-	-	.	.	.
Cc1c(-c2ccccc2)nc2ccccc2c1C(=O)O	-	-	.	.	.
CN1CCN(C(=O)C2CCC(=O)N(CCc3cccc(F)c3)C2)CC1 (stereo unspecified)	-	.	.	.	.
CCOc1ccc2c(c1)-c1c(ssc1=S)C(C)(C)N2C	-7	-	-	-	-
CC(C)c1ccc(/C=C(\c2nc3ccccc3[nH]2)S(=O)(=O)c2ccccc2)cc1	-	.	.	.	.
CC(C)CC(=O)NC(C)C(c1cccs1)N1CCOCC1 (stereo unspecified)	-	-	.	.	.
C=CCOC(=O)C1=C[C@@H](c2csc3ccccc23)[C@H](CCCO)[C@@H](OCC)O1	-	.	.	.	.
c1ccc(-c2n[nH]c(-c3ccccc3)c2-c2nc3ccccc3[nH]2)cc1	-9.2	-	-36%	-	-	KCNQ2 patch conf=+
CN(C)c1nc(NCc2ccccc2)nc(SCC(=O)Nc2ccccc2Cl)n1	-6.9	-	-	-	-
CCC(C(=O)NC(C)(C)C)N(Cc1ccc(F)cc1)C(=O)c1snc(C(N)=O)c1N (stereo unspecified)	-	.	.	.	.
COc1ccc(-n2nnnc2CNC(=O)c2ccc3c(c2)OCO3)cc1	-	.	.	.	.
O=C(CC12CC3CC(CC(C3)C1)C2)Nc1ccccc1N1CCOCC1	-6.85	-	-30.0%	-34.5%	-20.5%	KCNQ2 patch conf=-
SMILES	KCNQ2 inh	KCNQ2 pot	KCNQ2 block conf	KCNQ1 spec	CHO parental ctr	others
Cc1ccc(S(=O)(=O)N(C)C)cc1NC(=O)c1cc(=O)c2ccccc2o1	-	-	.	.	.
O=c1cc(C(O)C[N+](=O)[O-])occ1OCc1ccccc1 (stereo unspecified)	-	-	.	.	.
CNC(=O)c1ccc(-c2sc3nc(N4CCOCC4)c4c(c3c2N)CCCC4)o1	-9.53	-	-22.0%	-	-	KCNQ2 patch conf=-
O=C(COc1ccc(Br)cc1Cl)NC(=S)N1CCc2ccccc21	-	-	.	.	.
COc1ccc(N(C(=O)c2ccco2)C(C(=O)NC2CCCC2)c2cc(OC)c(OC)c(OC)c2)cc1 (stereo unspecified)	-	-	.	.	.
O=C(COC(=O)CCc1ccccc1)NC1CCS(=O)(=O)C1 (stereo unspecified)	-	-	.	.	.
Cc1cc(CN(C)C)c(O)c(C2(C)CCCCC2)c1	-9.1	-	-	-	-
COc1ccc(CNCC(O)(c2ccc(Cl)cc2)c2ccc(Cl)cc2)cc1	-7.7	-	-	-	-
O=C(CCN1CCOCC1)c1ccc2c(c1)OCCO2	-7.41	-	-	-	-
Cc1cccc(NC(=O)c2ccc(COc3cccc4ccccc34)o2)n1	-8.8	-	-38%	-34%	-28%	KCNQ2 patch conf=-
Cc1cc(Cl)c(S(=O)(=O)NC(C(=O)O)C(C)C)cc1OCC(=O)NC1CCCCC1 (stereo unspecified)	-	.	.	.	.
Cc1c(C(=O)N2CCC(C)CC2)oc2ccc3c(c12)C(O)CC1(CCCCC1)O3 (stereo unspecified)	-	.	.	.	.
